Sampled rows, rich in hits. Any-hit rate of the full collection: about 3.9%.
BRCA1 expr up: activators of BRCA1 expression; Potency, µM (titrated, usually from 46.1 µM), usual class: activators; 380,000 tested, 1.1% active; MCF7-BRCA1-FFLuc reporter, luminescence, 48 h; response scale: scaled: vehicle 0%, 10 µM genistein 100%; note: nearly all actives have a fitted effect of over 80% in size
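Activators of BRCA1 expression were detected as increased firefly luciferase luminescence in engineered MCF7 cells after 48 h compound incubation. Signals were scaled to genistein 10 microM as full activation.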
Tb PFK block: inhibitors of T. brucei phosphofructokinase; T. brucei PFK, ADP-Glo luminescence; Potency, µM (doses to about 57.5 µM), usual class: inhibitors; 330,000 tested, 0.17% active; AID 485367; note: nearly all actives have a fitted effect of over 60% in size
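In TEA buffer at pH 8.0 with 5 mM MgCl2, enzyme (1.25 nM) converted F6P (0.5 mM) and ATP (0.1 mM) for 45 min at room temperature. ADP product was read by luciferase luminescence.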
VDR inhibitor: vitamin D3 receptor (human) inhibition. P11473. VDR-SRC2-3 peptide fluorescence polarization, 2 h. Potency, µM, most hits filed as inhibitors. 400,000 tested, 0.93% active
Target sequence (P11473 whole entry, looked up): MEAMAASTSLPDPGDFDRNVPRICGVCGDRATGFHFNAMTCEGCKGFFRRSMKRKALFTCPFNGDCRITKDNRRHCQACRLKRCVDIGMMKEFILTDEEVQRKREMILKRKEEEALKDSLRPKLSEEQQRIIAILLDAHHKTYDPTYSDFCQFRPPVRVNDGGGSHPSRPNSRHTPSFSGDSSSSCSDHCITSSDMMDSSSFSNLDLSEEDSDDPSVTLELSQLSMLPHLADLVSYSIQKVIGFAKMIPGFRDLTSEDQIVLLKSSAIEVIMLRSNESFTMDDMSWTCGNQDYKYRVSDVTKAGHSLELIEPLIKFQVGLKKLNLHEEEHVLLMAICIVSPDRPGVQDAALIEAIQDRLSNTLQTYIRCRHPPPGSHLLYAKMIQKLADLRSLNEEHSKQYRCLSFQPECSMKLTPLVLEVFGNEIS
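VDR–SRC2-3 interaction, FP format. Cmpds 23 nl via pintool, brief spin, 2 h ambient incubation.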
PLK1 PBD block: blocks phosphopeptide binding to human PLK1 polo-box domain; Plk1 PBD binding of FITC phosphopeptide, fluorescence polarization; Potency, µM, most hits filed as inhibitors; 360,000 tested, 2.8% active; AID 720504; note: series mostly up to about 57 µM; nearly all actives have a fitted effect of over 65% in size
Numbers stand for hits. Calls come from the whole dose curve; as a rule, active = well fitted curve in the direction sought with a large enough effect; inconclusive = small, poorly fitted or top-dose-only effect, or another doubt; inactive = no such curve, though single readings can be large; an effect the other way counts as inactive or inconclusive.

Results for Nc1nonc1-c1nc2ccccc2n1Cc1ccc(Br)cc1 ?
VDR inhibitor: inactive

How did COC(=O)c1cccc(CSc2nnc(C)s2)c1 do in these assays?
BRCA1 expr up: inactive; Tb PFK block: inactive; VDR inhibitor: inactive; PLK1 PBD block: inactive

What do the screens show for `CC(=O)OC(C[N+]1(C)CCCCCC1)c1ccccc1` (centres undefined)?
BRCA1 expr up: inactive; Tb PFK block: inactive; VDR inhibitor: inactive; PLK1 PBD block: inactive

What do the screens show for `Cc1ccc(C)c(NC(=O)C2CCN(S(=O)(=O)c3ccc4c(c3)NC(=O)CO4)CC2)c1`?
BRCA1 expr up: inactive; Tb PFK block: inactive; VDR inhibitor: inactive; PLK1 PBD block: inactive

Results for CC(=O)n1nc(-c2ccc(C)cc2)nc1NCc1ccc(F)cc1 ?
BRCA1 expr up: 3.16µM; Tb PFK block: inactive; VDR inhibitor: inactive; PLK1 PBD block: inactive

Results for Cc1ccc(OCC(=O)Oc2cccc(C)c2)cc1 ?
BRCA1 expr up: inactive; VDR inhibitor: inactive; PLK1 PBD block: inactive

How did Cc1cc(C)cc(NC(=O)Cn2nnc(C(=O)NCc3ccc(F)cc3)c2N)c1 do in these assays?
BRCA1 expr up: inactive; Tb PFK block: inactive; VDR inhibitor: 20µM; PLK1 PBD block: 3µM

What do the screens show for `Cc1nc(N)sc1N=Nc1ccccc1C(F)(F)F`?
BRCA1 expr up: 7.08µM; Tb PFK block: inactive; VDR inhibitor: inactive; PLK1 PBD block: inactive

What do the screens show for `C=CCn1c(SCC(=O)Nc2cccc(C)c2)nnc1-c1cnccn1`?
BRCA1 expr up: inactive; Tb PFK block: inactive; VDR inhibitor: inactive; PLK1 PBD block: inactive

Results for Cc1ccc([N+](=O)[O-])cc1NC(=O)C(C)NS(=O)(=O)c1ccc(F)cc1 (centres undefined) ?
BRCA1 expr up: inactive; Tb PFK block: inactive; VDR inhibitor: inactive; PLK1 PBD block: 24µM

How did CCOc1ccccc1NC(=O)C(=O)/C=C(\O)c1cc(OC)ccc1OC do in these assays?
BRCA1 expr up: inactive; Tb PFK block: inactive; VDR inhibitor: inconclusive; PLK1 PBD block: 21µM

Results for CCN(CC)c1ccc(C=N/C(C#N)=C(\N)C#N)cc1 ?
BRCA1 expr up: 2.5µM; Tb PFK block: inactive; VDR inhibitor: inactive; PLK1 PBD block: inactive

Results for COCc1ccc(C(=O)NCC2(N3CCCCC3)CCCCC2)cc1 ?
BRCA1 expr up: inactive; Tb PFK block: inactive; VDR inhibitor: inconclusive; PLK1 PBD block: 30µM

How did COc1ccc(-c2ccc(NS(=O)(=O)c3cccc(Cl)c3)cc2)nn1 do in these assays?
VDR inhibitor: inactive

What do the screens show for `CC(=O)NCCc1nc2ccccc2n1CCOc1ccccc1`?
BRCA1 expr up: inactive; Tb PFK block: inactive; VDR inhibitor: inactive; PLK1 PBD block: 24µM

How did O=C(NCCn1ccc2ccccc21)c1ccc2c(c1)OCO2 do in these assays?
BRCA1 expr up: 2.5µM; Tb PFK block: inactive; VDR inhibitor: inactive; PLK1 PBD block: inactive

What do the screens show for `CSc1nc(C)c(C(=O)C[n+]2ccccc2C)cc1C#N`?
BRCA1 expr up: inactive; Tb PFK block: inactive; VDR inhibitor: inactive; PLK1 PBD block: 15µM

Results for O=C(CCC(=O)c1cccs1)OCc1nnc(-c2ccccc2)o1 ?
BRCA1 expr up: inactive; Tb PFK block: inactive; VDR inhibitor: inactive; PLK1 PBD block: 27µM

What do the screens show for `CC(=O)Nc1ccc(NC(=O)CSc2nccn2Cc2ccccc2)cc1`?
BRCA1 expr up: inactive; Tb PFK block: inactive; VDR inhibitor: inactive; PLK1 PBD block: inactive

How did CC(=O)c1ccc(NS(=O)(=O)c2cc3c(cc2C)N(C)CCO3)cc1 do in these assays?
BRCA1 expr up: inactive; Tb PFK block: inactive; VDR inhibitor: inactive; PLK1 PBD block: 24µM

Results for Cn1c(=O)c2sccc2n2c(CCC(=O)N3CCN(c4cccc(Cl)c4)CC3)nnc12 ?
BRCA1 expr up: inactive; VDR inhibitor: inactive

How did Cc1ccc(S(=O)(=O)N2CCCc3cc(NS(=O)(=O)c4ccccc4)ccc32)cc1 do in these assays?
VDR inhibitor: inactive

Results for CCCCNc1c(CC(C)C)nc2nc(C)cc(C)n12 ?
BRCA1 expr up: inactive; PLK1 PBD block: inactive

How did Cc1nc2ccc(NC(=O)N3CCCCC3)cc2s1 do in these assays?
BRCA1 expr up: 11µM; Tb PFK block: inactive; VDR inhibitor: inactive; PLK1 PBD block: inactive

What do the screens show for `CN(C)c1ccc(/C=C/c2cccc3cc4ccccc4nc23)cc1`?
BRCA1 expr up: inactive

What do the screens show for `CCCC(=O)Nc1nnc(S(=O)(=O)N(C)Cc2ccco2)s1`?
BRCA1 expr up: inactive; Tb PFK block: inactive; VDR inhibitor: inconclusive; PLK1 PBD block: 27µM

What do the screens show for `COc1ccc(C(=O)N2c3ccccc3CC2C)cc1OC` (centres undefined)?
BRCA1 expr up: inactive; VDR inhibitor: inactive; PLK1 PBD block: 27µM

Results for Cc1nn(CC(=O)NCc2ccc(N(C)C)cc2)c(=O)c2nn(-c3ccccc3)c(C)c12 ?
VDR inhibitor: inactive

How did COc1ccc(C(=O)NCCC(=O)N2CCC3(CC2)NCCc2[nH]cnc23)cc1 do in these assays?
BRCA1 expr up: inactive; Tb PFK block: inactive; VDR inhibitor: inconclusive; PLK1 PBD block: 27µM

How did [O]=[Bi][O]C(=O)[O][Bi]=[O] do in these assays?
VDR inhibitor: inactive

Results for COc1ccc(NC(=O)CN2C(=O)C(C)(C)c3ccccc32)cc1Cl ?
VDR inhibitor: inactive

Results for COc1ccccc1-c1nccc(NCc2cccc(C)c2)n1 ?
VDR inhibitor: inactive

Results for Cc1ccc(Cn2cc(CN(C)C3CN(Cc4cn(Cc5ccc(C)cc5)nn4)S(=O)(=O)C3)nn2)cc1 (centres undefined) ?
BRCA1 expr up: inactive; PLK1 PBD block: inactive

What do the screens show for `CCOC(=O)c1nc2sc(C)c(C)c2c(=O)[nH]1`?
BRCA1 expr up: inactive; Tb PFK block: inactive; VDR inhibitor: inactive; PLK1 PBD block: inactive

Results for C[C@H]1[C@H]2CC[C@H]3C4CC=C5C[C@@H](N(C)C)CC[C@]5(C)C4CC[C@]23CN1C (some centres undefined) ?
VDR inhibitor: inactive

What do the screens show for `O=C(Cc1ccccc1)Nc1ccc(NC(=O)c2ccccc2)nc1`?
BRCA1 expr up: 13µM; Tb PFK block: inactive; VDR inhibitor: inactive; PLK1 PBD block: inactive

What do the screens show for `CN(C)CCCn1c2c(c(SCC(=O)Nc3ccc4c(c3)OCCO4)nc1=O)CCCC2`?
BRCA1 expr up: inactive; PLK1 PBD block: inactive

What do the screens show for `CC1CCCN(C(=O)CSc2cnc3ccccc3n2)C1` (centres undefined)?
BRCA1 expr up: 11µM; Tb PFK block: inactive; VDR inhibitor: inactive; PLK1 PBD block: inactive

Results for Cc1ccc(S(=O)(=O)O/N=C2\CCCc3ccccc32)cc1 ?
BRCA1 expr up: inactive; Tb PFK block: inactive; VDR inhibitor: inactive; PLK1 PBD block: inactive

What do the screens show for `O=C1CN(S(=O)(=O)c2ccccc2Cl)CCN1`?
BRCA1 expr up: inactive; Tb PFK block: inactive; VDR inhibitor: inactive; PLK1 PBD block: 15µM

High-throughput results as filed in PubChem BioAssay.
